The whole screen tested about 5,500 compounds, of which about 2,000 (36%) were called active. About 18% were inconclusive and are not listed. Cut-off read from the data, not from the text of the source: active = normalized growth mostly below about 0.91 (no sharp cut-off); inconclusive = no clear call, values can overlap the other calls; inactive = mostly above about 0.92. The list shows a part of the results.
Test: chemical genetic growth profiling, strain panel (AID 1159580);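 note: tested at 20 µM; growth read once vehicle control cultures reached saturation at 30 °C; 1 = growth at the plate median or of vehicle wells; lower values mean less growth of the strain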
Details: S. cerevisiae deletion strains, growth OD
[1] = locus YAR019C, strain CDC15, active compounds read low
[2] = locus YBL105C, strain PKC1, active compounds read low
[3] = locus YBR135W, strain CKS1, active compounds read low
[4] = locus YBR136W, strain MEC1, active compounds read low
[5] = locus YBR160W, strain CDC28, active compounds read low
[6] = locus YDL017W, strain CDC7, active compounds read low
[7] = locus YDL028C, strain MPS1, active compounds read low
[8] = locus YDL101C, strain DUN1, active compounds read low
[9] = locus YDL108W, strain KIN28, active compounds read low
[10] = locus YDL132W, strain cdc53, active compounds read low
[11] = locus YDL214C, strain PRR2, active compounds read low
[12] = locus YDR052C, strain DBF4, active compounds read low
[13] = locus YDR054C, strain cdc34, active compounds read low
[14] = locus YDR226W, strain ADK1, active compounds read low
[15] = locus YDR477W, strain SNF1, active compounds read low
[16] = locus YER123W, strain YCK3, active compounds read low
[17] = locus YER133W, strain GLC7, active compounds read low
[18] = locus YFL009W, strain cdc4, active compounds read low
[19] = locus YFL029C, strain CAK1, active compounds read low
[20] = locus YFR003C, strain YPI1, active compounds read low
[21] = locus YFR019W, strain FAB1, active compounds read low
[22] = locus YFR028C, strain CDC14, active compounds read low
[23] = locus YGR040W, strain KSS1, active compounds read low
[24] = locus YGR052W, strain FMP48, active compounds read low
[25] = locus YGR092W, strain DBF2, active compounds read low
[26] = locus YHR030C, strain SLT2, active compounds read low
[27] = locus YHR079C, strain IRE1, active compounds read low
[28] = locus YHR082C, strain KSP1, active compounds read low
[29] = locus YHR205W, strain SCH9, active compounds read low
[30] = locus YIL147C, strain SLN1, active compounds read low
[31] = locus YJL095W, strain BCK1, active compounds read low
[32] = locus YJL128C, strain PBS2, active compounds read low
[33] = locus YJL157C, strain FAR1, active compounds read low
[34] = locus YJR016C, strain ILV3, active compounds read low
[35] = locus YJR066W, strain TOR1 (second series), active compounds read low
[36] = locus YJR066W, strain TOR1, active compounds read low
[37] = locus YKL048C, strain ELM1, active compounds read low
[38] = locus YKL067W, strain YNK1, active compounds read low
[39] = locus YKL101W, strain HSL1, active compounds read low
[40] = locus YKL193C, strain SDS22, active compounds read low
[41] = locus YKL203C, strain TOR2, active compounds read low
[42] = locus YLR113W, strain HOG1, active compounds read low
[43] = locus YLR133W, strain CKI1, active compounds read low
[44] = locus YLR403W, strain SFP1, active compounds read low
[45] = locus YML070W, strain DAK1, active compounds read low
[46] = locus YMR001C, strain CDC5, active compounds read low
[47] = locus YMR205C, strain PFK2 (second series), active compounds read low
[48] = locus YMR277W, strain FCP1, active compounds read low
[49] = locus YNL006W, strain LST8, active compounds read low
[50] = locus YNL020C, strain ARK1, active compounds read low
[51] = locus YNL161W, strain CBK1, active compounds read low
[52] = locus YNL183C, strain NPR1, active compounds read low
[53] = locus YNL207W, strain RIO2, active compounds read low
[54] = locus YNL222W, strain SSU72, active compounds read low
[55] = locus YNL307C, strain MCK1 (second series), active compounds read low
[56] = locus YOL078W, strain AVO1, active compounds read low
[57] = locus YOL136C, strain PFK27, active compounds read low
[58] = locus YOR061W, strain CKA2, active compounds read low
[59] = locus YOR119C, strain RIO1, active compounds read low
[60] = locus YOR231W, strain MKK1, active compounds read low
[61] = locus YOR329C, strain SCD5, active compounds read low
[62] = locus YPL031C, strain PHO85, active compounds read low
[63] = locus YPL153C, strain RAD53, active compounds read low
[64] = locus YPL204W, strain HRR25, active compounds read low
[65] = locus YPL209C, strain IPL1, active compounds read low
[66] = locus YPL256C, strain CLN2, active compounds read low
[67] = locus YPR025C, strain CCL1, active compounds read low
[68] = locus YPR106W, strain ISR1, active compounds read low
[69] = locus YPR111W, strain DBF20, active compounds read low
[70] = strain NNK1, active compounds read low
[71] = strain TSCII, active compounds read low

Measured: normalized growth

O=S(=O)(Nc1cc(C(F)(F)F)cc(C(F)(F)F)c1)c1ccc(Cl)s1
inactive: [1] 0.927 | [2] 0.921 | [3] 0.93 | [4] 0.922 | [5] 0.923 | [6] 0.925 | [7] 0.928 | [8] 0.942 | [9] 0.939 | [10] 0.925 | [11] 0.818 | [13] 0.926 | [14] 0.914 | [15] 0.808 | [16] 0.622 | [17] 0.83 | [18] 0.92 | [19] 0.928 | [20] 0.927 | [22] 0.927 | [23] 0.835 | [24] 0.619 | [29] 0.808 | [30] 0.927 | [31] 0.605 | [32] 0.906 | [33] 0.802 | [34] 0.921 | [35] 0.856 | [36] 0.668 | [38] 0.841 | [40] 0.933 | [41] 0.786 | [43] 0.772 | [44] 0.837 | [45] 0.718 | [46] 0.93 | [47] 0.852 | [48] 0.931 | [49] 0.941 | [50] 0.726 | [51] 0.927 | [52] 0.568 | [53] 0.914 | [54] 0.934 | [55] 0.645 | [56] 0.923 | [58] 0.836 | [59] 0.838 | [61] 0.927 | [62] 0.706 | [65] 0.927 | [67] 0.929 | [68] 0.934 | [69] 0.923 | [70] 0.919 | [71] 0.917
active: [12] 0.891 | [21] 0.772 | [25] 0.369 | [26] 0.246 | [27] 0.51 | [28] 0.48 | [37] 0.701 | [39] 0.685 | [42] 0.55 | [57] 0.67 | [60] 0.558 | [63] 0.617 | [64] 0.628 | [66] 0.475

COC(=O)c1sccc1S(=O)(=O)Nc1cc(C(F)(F)F)cc(C(F)(F)F)c1
inactive: [1] 0.973 | [2] 0.967 | [3] 0.974 | [4] 0.974 | [5] 0.962 | [6] 0.973 | [7] 0.979 | [8] 0.957 | [9] 0.97 | [10] 0.967 | [11] 0.962 | [12] 0.969 | [13] 0.98 | [14] 0.971 | [15] 0.985 | [16] 0.936 | [17] 0.981 | [18] 0.965 | [19] 0.965 | [20] 0.974 | [21] 0.955 | [22] 0.962 | [23] 0.971 | [24] 1.03 | [25] 0.977 | [26] 1.07 | [27] 1.02 | [28] 1.06 | [29] 0.947 | [30] 0.978 | [31] 1.01 | [32] 0.9 | [33] 0.963 | [34] 0.97 | [35] 0.942 | [36] 1.07 | [37] 0.95 | [38] 0.956 | [39] 0.958 | [40] 0.969 | [41] 1.04 | [42] 0.902 | [43] 0.962 | [44] 0.966 | [45] 0.935 | [46] 0.972 | [47] 0.946 | [48] 0.971 | [49] 0.985 | [50] 0.956 | [51] 0.967 | [52] 0.997 | [53] 0.97 | [54] 0.961 | [55] 0.943 | [56] 0.971 | [57] 0.938 | [58] 0.955 | [59] 1.05 | [60] 0.934 | [61] 0.972 | [62] 0.987 | [63] 0.973 | [64] 0.97 | [65] 0.965 | [66] 0.967 | [67] 0.969 | [68] 0.955 | [69] 0.938 | [70] 0.974 | [71] 0.972

— PubChem BioAssay AID1159580 (chemical genetic matrix, 2015)
